High-throughput results: PubChem BioAssay, several laboratories
CYP2C9 inhib = inhibitors of human CYP2C9; AID 777; inhibition, % at 5 µM; P11712; CYP2C9 Supersomes, luciferin-H conversion, luminescence; 96,000 tested, 20% active;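 active = blocking of liver enzyme CYP2C9 beyond about 50% at 5 µM, limit read from the data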
CYP2C19 inhib = inhibitors of human CYP2C19 | P33261 | CYP2C19 Supersomes, luciferin-H EGE luminescence, 30 min | inhibition, % at 5 µM | 96,000 tested, 21% active | AID 778;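 active = CYP2C19 inhibition above a set limit at 5 µM in the primary screen, cut at about 50% in these data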;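 also: plate controls were negative control wells for no effect and 2.5 mM tranylcypromine positive control for full effect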
Target sequence (P33261 whole entry, looked up): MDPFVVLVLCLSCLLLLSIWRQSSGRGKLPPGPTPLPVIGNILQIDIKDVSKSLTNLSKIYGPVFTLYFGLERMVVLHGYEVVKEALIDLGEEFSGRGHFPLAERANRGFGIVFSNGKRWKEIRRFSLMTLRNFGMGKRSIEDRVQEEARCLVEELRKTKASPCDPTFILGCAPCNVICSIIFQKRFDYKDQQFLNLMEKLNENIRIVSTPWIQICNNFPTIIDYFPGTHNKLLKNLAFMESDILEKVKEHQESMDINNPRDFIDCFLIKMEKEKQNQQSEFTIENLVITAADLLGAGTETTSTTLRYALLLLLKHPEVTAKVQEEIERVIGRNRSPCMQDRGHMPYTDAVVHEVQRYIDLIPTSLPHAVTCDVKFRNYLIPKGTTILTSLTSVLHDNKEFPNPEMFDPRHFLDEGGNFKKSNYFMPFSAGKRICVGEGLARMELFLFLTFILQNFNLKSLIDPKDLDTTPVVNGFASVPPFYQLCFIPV
CYP2C9 activ = CYP2C9 (human) activation; activation factor at 5 µM; recombinant CYP2C9, luciferin-H conversion, luminescence; stronger effect = higher value; factor 1 = untreated enzyme, 0 = blocked; 96,000 tested, 1.4% active;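 active = activation factor of 2 or more for CYP2C9 at a 5 µM dose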;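 also: 0 = sulfaphenazole-blocked wells and 1 = vehicle-only wells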
PostGolgi ctrl = growth of the yeast control strain, post-Golgi counter-screen | efflux-deficient yeast background strain, growth absorbance A615, 16 h | inhibition, % at 10 µM | 98,000 tested, 5% active
CYP2C19 activ = cytochrome P450 2C19 (human) activation; 96,000 tested, under 10 active; P33261; AID 1025; recombinant CYP2C19, luciferin-H EGE luminescence; stronger effect = higher value; 0 = fully inhibited enzyme, 1 = untreated enzyme; activation factor at 5 µM;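 active = activation factor of at least 2 at 5 µM in the primary screen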;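 also: 0 = wells with 2.5 mM tranylcypromine and 1 = vehicle-only wells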
PostGolgi yeast = growth inhibition of a yeast mutant, post-Golgi transport screen; post-Golgi transport phenotypic cell assay; inhibition, % at 10 µM; 98,000 tested, 0.9% active; AID 739;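 also: yeast cells grown in 1536-well plates; yeast grown about 18 h at 30C before absorbance read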
* marks the source's active call; other numbers are inactive results. Hits are enriched below; roughly 32% of the tested compounds scored in any of these assays. Rule as the data show it, unless noted: active = inhibition above about 30%; inactive = the rest.

Results for O=S(=O)(c1ccccc1)c1nc(-c2ccco2)oc1N1CCOCC1 ?
CYP2C9 inhib: 14.4; CYP2C19 inhib: 39.2; CYP2C9 activ: 0.9; PostGolgi ctrl: 4.0; CYP2C19 activ: 0.6; PostGolgi yeast: -2.3

How did C/C(=C\C(=O)c1ccncc1)Nc1ccccc1O do in these assays?
CYP2C9 inhib: 28.4; CYP2C19 inhib: 96.6*; CYP2C9 activ: 0.7; PostGolgi ctrl: 2.9; CYP2C19 activ: 0; PostGolgi yeast: 8.5

How did CCOC(=O)C1CCN(C(=O)Cc2ccc(OC)c(OC)c2)CC1 do in these assays?
CYP2C9 inhib: -16.0; CYP2C19 inhib: 23.2; CYP2C9 activ: 1.2; PostGolgi ctrl: -10.2; CYP2C19 activ: 0.8; PostGolgi yeast: 11.5

How did CCOC(=O)C1CN(S(=O)(=O)c2ccc(C)cc2)CCN1S(=O)(=O)c1ccc(C)cc1 (configuration not stated) do in these assays?
CYP2C9 inhib: 77.8*; CYP2C19 inhib: 95.8*; CYP2C9 activ: 0.2; PostGolgi ctrl: 7.2; CYP2C19 activ: 0; PostGolgi yeast: 3.1

What do the screens show for `Cc1nnc(NC(=O)c2ccc3c(c2)C(=O)N(CCC(C)C)C3=O)s1`?
CYP2C9 inhib: 8.8; CYP2C19 inhib: 3.2; CYP2C9 activ: 0.9; PostGolgi ctrl: 2.2; CYP2C19 activ: 1; PostGolgi yeast: -11.8

Results for O=C1CCNc2cc3ccccc3cc21 ?
CYP2C9 inhib: 24.4; CYP2C19 inhib: 51.6*; CYP2C9 activ: 0.8; PostGolgi ctrl: 12.3; CYP2C19 activ: 0.5; PostGolgi yeast: 5.4

What do the screens show for `c1ccc(-c2nc3nonc3nc2-c2ccccc2)cc1`?
CYP2C9 inhib: 23.7; CYP2C19 inhib: 66.0*; CYP2C9 activ: 0.8; PostGolgi ctrl: 31.3*; CYP2C19 activ: 0.3; PostGolgi yeast: 15.9

How did CCOC(=O)C1CCN(C(=O)Cc2ccc(C)cc2)CC1 do in these assays?
CYP2C9 inhib: 51.6*; CYP2C19 inhib: 20.9; CYP2C9 activ: 0.5; PostGolgi ctrl: 5.3; CYP2C19 activ: 0.8; PostGolgi yeast: 17.1

Results for CN1CCN(S(=O)C23CC4CC(CC(C4)C2)C3)CC1 (configuration not stated) ?
PostGolgi ctrl: 15.7; PostGolgi yeast: 16.9

Results for COCCn1cc(C(=O)N2CCN(C)CC2)c2c3ccccc3n(C)c2c1=O ?
CYP2C9 inhib: -1.3; CYP2C19 inhib: -0.4; CYP2C9 activ: 1; PostGolgi ctrl: 2.6; CYP2C19 activ: 1; PostGolgi yeast: -1.9

How did COC(=O)C1C(=O)C=C(N2CCOCC2)CC1(C)C (configuration not stated) do in these assays?
CYP2C9 inhib: -18.7; CYP2C19 inhib: -16.5; CYP2C9 activ: 1.2; PostGolgi ctrl: -11.4; CYP2C19 activ: 1.2; PostGolgi yeast: 28.9

Results for Cc1ccc(N(Cc2ccc(C(=O)NC3CCCCC3)cc2)S(C)(=O)=O)cc1C ?
CYP2C9 inhib: 7.6; CYP2C19 inhib: 6.5; CYP2C9 activ: 0.9; PostGolgi ctrl: 8.1; CYP2C19 activ: 0.9; PostGolgi yeast: -4.0

How did Cc1ccc2oc(=O)n(CCOc3ccccc3Cl)c2c1 do in these assays?
CYP2C9 inhib: -7.9; CYP2C19 inhib: -5.4; CYP2C9 activ: 1.1; PostGolgi ctrl: 27.8; CYP2C19 activ: 1.1; PostGolgi yeast: -8.0

How did CCOC(=O)CSc1nc2c(c(=O)n1-c1ccc(OC)cc1)SCC2 do in these assays?
CYP2C9 inhib: 30.1; CYP2C19 inhib: 20.7; CYP2C9 activ: 0.7; PostGolgi ctrl: -0.7; CYP2C19 activ: 0.8; PostGolgi yeast: 0.5

What do the screens show for `CCOC(=O)c1cc(NC(=O)c2c(C)noc2C)cc(C(=O)OCC)c1`?
CYP2C9 inhib: 74.7*; CYP2C19 inhib: 9.5; CYP2C9 activ: 0.3; PostGolgi ctrl: 11.1; CYP2C19 activ: 0.9; PostGolgi yeast: -13.0

What do the screens show for `c1ccc(-c2nc(CSc3nnnn3-c3ccccc3)cs2)cc1`?
CYP2C9 inhib: 50.5*; CYP2C19 inhib: 97.1*; CYP2C9 activ: 0.5; PostGolgi ctrl: 48.8*; CYP2C19 activ: 0; PostGolgi yeast: -13.2

How did COc1ccc(CCN(Cc2cc3cc(C)cc(C)c3nc2Cl)C(=O)C2CC2)cc1 do in these assays?
CYP2C9 inhib: 38.9; CYP2C19 inhib: 36.6; CYP2C9 activ: 0.6; PostGolgi ctrl: 23.2; CYP2C19 activ: 0.6; PostGolgi yeast: 0.8

What do the screens show for `Cc1nn(C(C)C(=O)NCc2ccccc2Cl)c(=O)c2c1sc1ccccc12` (configuration not stated)?
CYP2C9 inhib: 97.1*; CYP2C19 inhib: 87.5*; CYP2C9 activ: 0; PostGolgi ctrl: 54.7*; CYP2C19 activ: 0.1; PostGolgi yeast: -12.7

Results for O=C(CCN1C(=O)c2ccccc2C1=O)Nc1cc(F)ccc1F ?
CYP2C9 inhib: 30.1; CYP2C19 inhib: -0.7; CYP2C9 activ: 0.7; PostGolgi ctrl: 2.4; CYP2C19 activ: 1; PostGolgi yeast: -5.2

Results for CCOc1nc(Nc2ccc(OC)c(Cl)c2)nc(N2CCN(c3ccc(OC)cc3)CC2)n1 ?
CYP2C9 inhib: 67.1*; CYP2C19 inhib: 31.0; CYP2C9 activ: 0.3; PostGolgi ctrl: 6.3; CYP2C19 activ: 0.7; PostGolgi yeast: -4.9

How did CC(=O)c1cccc(NC(=O)CCNS(=O)(=O)c2cccc3nsnc23)c1 do in these assays?
CYP2C9 inhib: -8.6; CYP2C19 inhib: 5.4; CYP2C9 activ: 1.1; PostGolgi ctrl: -0.9; CYP2C19 activ: 0.9; PostGolgi yeast: 2.0

Results for O=C(Cn1ncc2c(=O)oc3ccccc3c21)NCCN1CCN(c2ccccc2F)CC1 ?
CYP2C9 inhib: 34.7; CYP2C19 inhib: 4.4; CYP2C9 activ: 0.7; PostGolgi ctrl: 10.6; CYP2C19 activ: 1; PostGolgi yeast: 2.6

How did O=C(NC1CCCC1)C(c1ccc(O)cc1)N(CC1CCCO1)C(=O)C1COc2ccccc2O1 (configuration not stated) do in these assays?
CYP2C9 inhib: 69.6*; CYP2C19 inhib: 55.9*; CYP2C9 activ: 0.3; PostGolgi ctrl: 14.8; CYP2C19 activ: 0.4; PostGolgi yeast: 0.2

Results for COc1ccccc1OCCn1cc(C(=O)c2ccco2)c2ccccc21 ?
CYP2C9 inhib: 84.4*; CYP2C19 inhib: 24.7; CYP2C9 activ: 0.2; PostGolgi ctrl: 25.2; CYP2C19 activ: 0.8; PostGolgi yeast: 35.2*

How did Cc1c(C(=O)N2CCCc3ccccc32)oc2ccc(S(=O)(=O)N3CCOCC3)cc12 do in these assays?
CYP2C9 inhib: 85.1*; CYP2C19 inhib: 96.0*; CYP2C9 activ: 0.1; PostGolgi ctrl: 13.6; CYP2C19 activ: 0; PostGolgi yeast: 2.9

Results for O=C(NCCOC(=O)C1COc2ccccc2O1)c1cccnc1 (configuration not stated) ?
CYP2C9 inhib: 12.0; CYP2C19 inhib: 4.9; CYP2C9 activ: 0.9; PostGolgi ctrl: 0.5; CYP2C19 activ: 1; PostGolgi yeast: -5.5

Results for O=C(c1cccnc1)N1C2CCC1CC(O)(c1ccc(F)cc1)C2 (configuration not stated) ?
CYP2C9 inhib: 12.2; CYP2C19 inhib: 51.5*; CYP2C9 activ: 0.9; PostGolgi ctrl: 12.7; CYP2C19 activ: 0.5; PostGolgi yeast: 21.6
